The values below come from PubChem BioAssay (NCI).

This is part of a sample that, as a whole, favours compounds with a hit. Of some 83,000 tested, about 20% had one in any assay.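 Results are percent growth after 48 hours of single-concentration exposure. 100 means growth as in untreated cells, lower positive values show inhibition; negative values down to -100 show cell death.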 Activity calls are given as the source filed them. How the source made its calls: active means growth percent below 10; inactive means the rest.

The assay deals with MDA-MB-468 breast. Put plainly: NCI-60 one-dose screen, 48 h (100 = growth as untreated, 0 = no growth, -100 = all killed). The settings on record: 10 µM unless noted.
In the case of `COc1cc(-c2nn(-c3ccc(NC(=O)Nc4ccc(Cl)c(C(F)(F)F)c4)cc3)cc2-c2ccncc2)ccc1Cl`, the growth is -13.2% (active). The value for `COc1ccc(N2CCN(c3nc(-c4cc(OC)c(OC)c(OC)c4)nc4ccccc34)CC2)cc1` was 76.2% (inactive).

For `Cc1oc2ccc(O)c(CN3CCCCCC3)c2c1C(=O)Nc1ccc(C(F)(F)F)cc1`, the growth is 5.74% (active). As for `CN1CCN(Cc2ccc(NC(=O)c3cncc(C#Cc4cnn5cccnc45)c3)cc2C(F)(F)F)CC1`, the growth is 25.4% (inactive). The value for `COc1ccc(CNC(=O)[C@H](O)[C@@H](N)Cc2ccccc2)cc1` was 106% (inactive); that for `CC(C)(O)c1cncc(-c2ccc3ncnc(NCc4ccccc4)c3c2)c1` was 64.8% (inactive); that for `Brc1ccc2[nH]cc(-c3nonc3-c3c[nH]c4ccccc34)c2c1` was 62.9% (inactive). Consider `O=c1c2ccccc2[nH]n1Cc1ccc2c(c1)OCO2`, for which the growth was 94.5% (inactive). Next, `COC(=O)[C@@H]1CCCN1C(=O)[C@@H]1CCCN1C(=O)[C@@H](Cc1c[nH]c2ccccc12)NC(=S)Nc1cc(C(F)(F)F)cc(C(F)(F)F)c1`: 2.25% (active); `COc1ccc(S(=O)(=O)N2CCCCC2)cc1NC(=O)c1[nH]c(C)c2c1CCCCC2=O`: -2.19% (active).

For `O=Nc1ccc(NC(=O)Nc2ccc([N+](=O)[O-])cc2)cc1`, the growth was 96% (inactive). The value for `COc1ccc(-n2c(SCC(=O)Nc3ccc(-c4nc5ccccc5[nH]4)cc3)nc3ccccc3c2=O)cc1` was -88.2% (active); that for `Cc1ccnc2c(OCc3ccccc3)cccc12` was 34.2% (inactive).
